KDM5B inh – Primary screen for KDM5B Histone Demethylases FDH-coupled qHTS; Lysine-specific demethylase 5B (Homo sapiens), Q9UGL1; KDM5B demethylase, FDH-coupled NADH fluorescence (FDH is formaldehyde dehydrogenase); Potency, µM (titrated, usually from 57.7 µM), actives largely listed as inhibitors; 220,000 tested, 2.6% active; active means well fitted inhibition curve with a large enough effect; further: 0% is about no effect; nearly all actives have a fitted effect of over 70% in size
Target sequence (Q9UGL1 whole entry, looked up): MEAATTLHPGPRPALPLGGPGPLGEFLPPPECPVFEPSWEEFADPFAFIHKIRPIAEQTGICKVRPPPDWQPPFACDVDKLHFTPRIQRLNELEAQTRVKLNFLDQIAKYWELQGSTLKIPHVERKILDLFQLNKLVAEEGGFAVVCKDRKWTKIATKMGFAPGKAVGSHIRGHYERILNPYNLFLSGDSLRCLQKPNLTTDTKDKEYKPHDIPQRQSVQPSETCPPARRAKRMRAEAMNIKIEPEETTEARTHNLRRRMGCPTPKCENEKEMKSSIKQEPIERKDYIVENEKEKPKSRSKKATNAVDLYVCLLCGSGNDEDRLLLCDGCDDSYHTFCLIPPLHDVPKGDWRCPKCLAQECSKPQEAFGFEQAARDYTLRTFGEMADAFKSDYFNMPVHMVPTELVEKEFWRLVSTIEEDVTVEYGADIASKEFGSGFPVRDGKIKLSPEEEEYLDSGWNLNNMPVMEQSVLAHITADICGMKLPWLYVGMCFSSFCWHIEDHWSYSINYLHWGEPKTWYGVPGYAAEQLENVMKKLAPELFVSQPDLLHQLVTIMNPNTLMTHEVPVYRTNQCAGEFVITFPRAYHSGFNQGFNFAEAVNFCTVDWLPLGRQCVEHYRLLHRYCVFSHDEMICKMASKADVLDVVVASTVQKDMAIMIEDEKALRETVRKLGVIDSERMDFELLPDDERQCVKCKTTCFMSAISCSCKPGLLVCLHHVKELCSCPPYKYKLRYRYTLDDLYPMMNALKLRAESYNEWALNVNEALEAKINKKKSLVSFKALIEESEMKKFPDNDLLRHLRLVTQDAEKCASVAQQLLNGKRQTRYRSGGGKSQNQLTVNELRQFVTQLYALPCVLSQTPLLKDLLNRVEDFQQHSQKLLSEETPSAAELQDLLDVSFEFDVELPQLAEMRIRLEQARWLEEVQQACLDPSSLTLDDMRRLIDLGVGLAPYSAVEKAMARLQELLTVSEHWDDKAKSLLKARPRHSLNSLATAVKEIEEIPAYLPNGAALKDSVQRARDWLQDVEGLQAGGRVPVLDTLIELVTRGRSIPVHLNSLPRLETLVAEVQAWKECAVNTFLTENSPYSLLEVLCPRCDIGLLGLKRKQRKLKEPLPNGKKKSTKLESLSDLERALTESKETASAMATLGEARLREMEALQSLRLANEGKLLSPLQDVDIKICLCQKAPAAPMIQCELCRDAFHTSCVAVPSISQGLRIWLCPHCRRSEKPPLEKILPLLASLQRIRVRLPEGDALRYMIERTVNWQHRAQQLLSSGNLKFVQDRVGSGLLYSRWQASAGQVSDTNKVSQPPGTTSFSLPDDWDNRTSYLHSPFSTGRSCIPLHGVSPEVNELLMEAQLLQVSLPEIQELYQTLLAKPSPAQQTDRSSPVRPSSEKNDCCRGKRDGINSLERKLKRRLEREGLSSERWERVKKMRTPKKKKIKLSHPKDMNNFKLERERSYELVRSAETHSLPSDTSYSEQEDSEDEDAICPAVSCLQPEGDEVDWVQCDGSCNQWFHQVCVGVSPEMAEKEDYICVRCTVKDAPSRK
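qHTS format, multiple compound concentrations. Buffer 50 mM HEPES pH 7.5/0.01% Tween-20; 200 nM KDM5BΔAP final; 10 min compound preincubation; substrate-mix levels 12.5 µM peptide, 25 µM α-KG, 0.25 mM NAD⁺; 30 min RT; ΔRFU.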
Active calls of the source: *; i = inactive. This excerpt belongs to a sample that is enriched for hits. Potency means the concentration at half of the fitted maximal effect.

SMILES	KDM5B inh
CCOC(=O)c1nc(NC(C)c2ccccc2)c2ccccc2n1 (stereo unspecified)	i
CN(C)C(=S)SCCCCC#N	i
Cc1cc(C)cc(S(=O)(=O)N2CCC(C(=O)NCCc3csc(C)n3)CC2)c1	i
Cc1cc(NC(=O)COc2c(Cl)cccc2Cl)n(C)n1	i
COCCOC1CN(C2CCN(C(=O)c3cccc4[nH]ccc34)CC2)C12CCCCC2 (stereo unspecified)	22µM*
CN1CCN(CC(=O)N2CCNC(=O)C2CC(=O)Nc2ccc(Br)cc2)CC1 (stereo unspecified)	i
COc1ccccc1-c1cc(NCc2cccnc2)c2onc(C)c2n1	i
O=C(NCc1cccnc1-n1cccn1)c1cccc(NC(=O)c2cccnc2)c1	i
COc1ccc(-c2ccnc(N[C@H]3CO[C@H]4[C@@H]3OC[C@H]4OC(=O)Nc3cccc(C(C)=O)c3)n2)cc1	i
O=C(O)COCC(=O)N[C@H]1CCN2C(=O)c3cc(-c4ccc(F)cc4F)ccc3NC(=O)[C@H]12	i
COc1ccc(-c2cc3nc4c(c(=O)n3[nH]2)CN(C(=O)CCc2ccccc2)CC4)cc1	5.6µM*
COc1ccccc1N1CCCc2ncc(C(=O)NCCOc3ccccc3)cc21	i
N=C(N)SCc1ccc(Br)cc1	i
CCOc1ccc(CN2CCN(c3cccc(C)c3C)CC2)cc1OC	i
CC(c1nc(C2CC2)no1)N1CCC(c2ccnn2CCO)CC1 (stereo unspecified)	i
O=C1NCC2(CCN(c3nccc(CCC(F)(F)F)n3)CC2)O1	20µM*
COc1ccc(NC(=O)CSc2nc3ccccc3n2CC(=O)N2CCCC(C)C2)cc1 (stereo unspecified)	i
COCCNc1ncc(-c2cccc(OC)c2)c2c1OCC2	35µM*
CCc1[nH]c2c(CNC(=O)C(C)O)cc(C)cc2c1C (stereo unspecified)	32µM*
CC1(C)Cc2c(sc3c2c2nc(Cc4ccccc4)nn2c(=O)n3CC(=O)N2CCCCC2)CO1	i
CC(C)Cc1cc(C(=O)N2CCN(CCOc3ccccc3)CC2)on1	i
O=C(c1cccc2[nH]ccc12)N1CC[C@@H]2COCCN(Cc3cccnc3)[C@@H]2C1	18µM*
COc1ccc(C(=O)/C=C/c2cccs2)c(OC)c1	i
COc1ccc(CNC(=O)c2cc(Cl)ccc2O)cc1OC	i
O=C(NCc1ccc(Cl)nc1)c1cccn2nccc12	35µM*
SMILES	KDM5B inh
O=C1CCSc2c1cccc2C(=O)NCC1CCN(Cc2cccc(F)c2)CC1	i
COc1ccc(N2CCCCS2(=O)=O)cc1S(=O)(=O)N(C)CCc1ccncc1	i
Cc1noc(-c2ccccc2Cl)c1C(=O)NCCc1cccs1	i
Cn1nc(C(=O)NCC2CCN(C3CC3)C2)c2ccccc2c1=O (stereo unspecified)	i
CCNC(=O)c1cc(OC)cc(OC)c1	i
Cc1cc(NC(=O)C(C)N(c2ccccc2)S(C)(=O)=O)ccc1Br (stereo unspecified)	i
COc1cc(C(=O)Nc2ccccc2C(=O)NCc2cccnc2)cc(OC)c1OC	i
Fc1ccc(-c2nnc3ccc(Nc4ccc(N5CCOCC5)cc4)nn23)nc1	i
CC(C)n1cnnc1CC1CCN(C(=O)Nc2ccc3c(c2)OCCO3)CC1	i
O=C(Nc1ccc(F)cc1)c1ccc2c(c1)OCCN(C1CCC1)C2	32µM*
COc1ccc(NC(=O)CSc2ccc3nnc(-c4ccccn4)n3n2)cc1	i
O=C1NC(=NC2CCCC2)C2(CCCN([S+](=O)([O-])c3cccc(C(F)(F)F)c3)C2)N1c1cc(F)cc(F)c1 (stereo unspecified)	i
CNC(=O)C1CCCN(Cc2nc(-c3cccc(Oc4ccccc4)c3)oc2C)C1 (stereo unspecified)	i
CONC(=O)c1ccccc1Cc1ccccc1	i
COc1ccc(-c2nc(C3CC3)nc3c2CCN(Cc2ccsc2)CC3)cc1	79µM*
O=C(O)c1cncc(C(=O)O)c1	i
COc1ccc2nc(SCc3csc(NC(C)=O)n3)[nH]c2c1	i
COc1ccc(-c2nccc3c(=O)cc(-c4cccnc4)oc23)cc1OC	i
COCCCNC(=O)C1(C)CN(C)Cc2ccc(NCc3ccccc3)nc21 (stereo unspecified)	32µM*
O=C(O)C1CC=CCC1c1nc2ccccc2s1 (stereo unspecified)	i
COc1ccc(CNC(=O)CC[C@]23CC[C@](C)(O)C[C@H]2C(C)(C)C[C@@H]3NCc2ccccn2)cc1	i
CC(C)n1nc(OC(C)(C)C(=O)NCCc2cccnc2)c2cc(CN3CCOCC3)ccc21	i
CC(CCNC(=O)c1ccncc1)c1ccccc1 (stereo unspecified)	i
CCC(C)Cc1c(C)sc2nc(CNc3ccc4c(c3)OCO4)[nH]c(=O)c12 (stereo unspecified)	i
Clc1c(/C=N/Nc2ccccc2)sc2ccccc12	i
SMILES	KDM5B inh
CCOCCCNC(=O)[C@H]1CN(Cc2ccccc2)C[C@H]1C(=O)O	i
Cc1ccc(N2CC(c3noc(-c4cccc(N(C)C)c4)n3)CC2=O)cc1 (stereo unspecified)	35µM*
COc1ccc(-c2ccnc(N[C@H]3CO[C@H]4[C@@H]3OC[C@H]4OC(=O)Nc3ccc(C(C)(C)C)cc3)n2)cc1	25µM*
CN1CCN(CCCNC(=O)C(=O)Nc2ccc3cc[nH]c3c2)CC1	i
O=C(CSc1nc2ccccc2s1)Nc1ccc(F)c(F)c1F	i
CN1CCCCCCN(S(=O)(=O)c2cccs2)CCC1=O	i
CC(=O)c1c(C(F)(F)C(F)(F)F)n[nH]c1C	i
CC(=O)Nc1ccc(CC(=O)N2CCC3(CCC(=O)N(Cc4ccccc4)CC3)CC2)cc1	i
CC1=C[C@@H](CN2CCN(c3ncccn3)CC2)[C@H](C(C)C)C[C@H]1Cc1nnc(-c2cncn2C)o1	i
C=CC[N+]1(CC2C(C)C=C(C)CC2C)CCCCC1 (stereo unspecified)	i
O=C(Cc1c[nH]c2ncc(-c3ccc(F)cc3)cc12)N1CCOCC1	28µM*
CCCNC(=O)N(C)Cc1nc(-c2ccccc2)no1	i
Cc1cccc(CC(=O)NCC2Cn3cccc3C(=O)N2C)c1 (stereo unspecified)	i
CC(C)(CC(=O)O)CC(=O)N1CCN2C(=O)c3cc(-c4ccccc4F)ccc3NC(=O)[C@@H]2C1	i
CCNC(=O)O[C@@H]1CO[C@H]2[C@@H]1OC[C@@H]2NC(=O)c1ccccn1	i
O=C(OCc1nnnn1-c1ccccc1)C1(c2ccccc2)CCC1	i
O=C1c2cnc(-c3ccc(O)c(F)c3)nc2OCCN1c1ccccc1	i
CCC(C)NC(=O)c1cc(-c2cccnc2)nc2ccccc12 (stereo unspecified)	i
C=CCSC1=N/C(=C\c2cccc(OC)c2)C(=O)S1	i
Cc1cc(C)nc(N2CCN(C(=O)C3CCN(CC(N)=O)CC3)CC2)n1	28µM*
O=S(=O)(c1cc(Cl)ccc1Cl)N1CCCC1c1nnc2ccccn12 (stereo unspecified)	i
COCc1ccc2c(c1)c(OC(C)(C)C(=O)NCCCn1ccnc1)nn2CCC(C)C	35µM*
O=C1CC(c2ccccc2)N(C(=O)CNC(=O)c2nccc3ccccc23)CCCCCCN1 (stereo unspecified)	i
C#CCNC(=O)[C@@H]1Cc2cn(Cc3cc(C)on3)c3cccc(c23)[C@H](CC(C)C)N1	32µM*
C=CCOC(=O)C(C#N)c1nc2ccccc2nc1N1CCCCC1 (stereo unspecified)	i
Cc1cc(NC(=O)c2coc(Br)c2)no1	i
COc1cc(OC)cc(C(=O)N2CCC[C@H]2c2nc(-c3ccc(OC)c(OC)c3)no2)c1	i
CONC(=O)C(NC(=O)c1ccccc1F)C(C)C (stereo unspecified)	i
CCCNC(=O)COC(=O)Cc1nn(C)c(=O)c2ccccc12	i
COC(=O)c1ccc(COC(=O)c2ccc(Cl)c(Cl)c2)cc1	i

Compound activity from PubChem BioAssay.
